Values joined by “and” are separate entries in the source; they are usually repeats but may differ in a detail not shown here. Identical values can stand only once. Results filed as inconclusive are left out. Active and inactive are the calls of the source. Unless noted, the call rests on the fitted dose curve; in most records, active means well fitted curve in the direction sought with a large enough effect; inconclusive means small, poorly fitted or top-dose-only effect, or another doubt; inactive means no such curve, though single readings can be large; an effect the other way counts as inactive or inconclusive. Peptide text beside a SMILES is read from it.
Assays:
[1] = Cell Viability - LYMP2-025 (AID 976);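 further: plate controls were DMSO only for no effect and tetraoctylammonium bromide control for full effect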
Procedure, shortened: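 Human lymphoblastoid LYMP2-025 cells, 2500/well, exposed 24 h at 37 C in complete medium in 1536-well qHTS. Viability as cellular ATP by CellTiter-Glo luminescence; AC50 from Hill fits of concentration-response data.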

[2] = Cell Viability - LYMP2-002 (AID 977);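 further: compound exposure lasted 24 h at 37 °C; plate controls were DMSO only for no effect and 92 µM tetraoctylammonium bromide for full effect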
Procedure, shortened: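 Human lymphoblastoid LYMP2-002 cells, 2500 per well, exposed to compounds for 24 h at 37 C in complete medium; viability read as intracellular ATP by CellTiter-Glo luminescence, AC50 from Hill fits.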

[3] = Cell Viability - LYMP2-006 (AID 978); further: on the % scale 0 is the no-effect control and ±100 the full control effect; nearly all actives have a fitted effect of over 60% in size
Procedure, shortened: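 Concentration-dependent loss of intracellular ATP in a human lymphoblastoid line after 24 hr treatment at 37 C was measured by CellTiter-Glo luminescence, with AC50 values obtained from standard Hill-equation modelling.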

[4] = Cell Viability - LYMP2-007 (AID 979);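 further: cells exposed to compound for 24 h before reading; 0% = DMSO only and the negative end = 92 µM tetraoctylammonium bromide; nearly all actives have a fitted effect of over 60% in size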
Procedure, shortened: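 Human lymphoblastoid LYMP2-007 cells (2500/well) preincubated 5 h at 37 C, then treated 24 h at 37 C in complete medium. Viability by CellTiter-Glo ATP luminescence after 30 min at room temperature; AC50 from Hill fits.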

[5] = Cell Viability - LYMP2-012 (AID 982);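 further: cellular ATP by luciferase luminescence where a drop means cytotoxicity; cells exposed to compound for one day before reading; 0% = DMSO only and full loss = 92 µM tetraoctylammonium bromide; nearly all actives have a fitted effect of over 55% in size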
[6] = Cell Viability - LYMP2-014 (AID 983);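 further: plate controls were DMSO only for no effect and 92 µM tetraoctylammonium bromide for full effect; nearly all actives have a fitted effect of over 50% in size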
Procedure, shortened: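 LYMP2-014 human lymphoblastoid cells, 2500/well, treated 24 h at 37 C in complete medium; viability by CellTiter-Glo ATP luminescence after 30 min at room temperature. AC50 from Hill fits of qHTS concentration-response; tetraoctylammonium bromide positive control.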

[7] = Cell Viability - LYMP2-016 (AID 984); further: on the % scale 0 is the no-effect control and ±100 the full control effect; nearly all actives have a fitted effect of over 55% in size
Procedure, shortened: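 Acute toxicity in a Coriell human lymphoblastoid line is scored as loss of intracellular ATP over 24 h of treatment in complete medium. CellTiter-Glo signal is fitted across concentrations with the Hill equation to give AC50.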

[8] = Cell Viability - LYMP2-018 (AID 985);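 further: compound exposure lasted 24 hr at 37 °C; plate controls were DMSO only for no effect and tetraoctylammonium bromide at 92 µM for full effect; nearly all actives have a fitted effect of over 50% in size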
Procedure, shortened: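 Human lymphoblastoid LYMP2-018 cells, 2500/well, settled 5 hr at 37 C then exposed to compound 24 hr at 37 C; intracellular ATP measured by CellTiter-Glo luminescence. AC50 from Hill-equation concentration-response fits.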

[9] = Cell Viability - LYMP2-020 (AID 986);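 further: plate controls were DMSO only for no effect and tetraoctylammonium bromide at 92 µM for full effect; nearly all actives have a fitted effect of over 55% in size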
Procedure, shortened: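 Human lymphoblastoid LYMP2-020 cells (2500/well) preincubated 5 h at 37 C, then treated 24 h at 37 C. Viability measured as intracellular ATP by CellTiter-Glo luminescence after 30 min at room temperature; AC50 from Hill fits.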

[10] = Cell Viability - LYMP2-022 (AID 987);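 further: 0% = DMSO alone and full effect = tetraoctylammonium bromide at 92 µM; nearly all actives have a fitted effect of over 55% in size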
Procedure, shortened: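 LYMP2-022 lymphoblastoid cells (2500/well, complete medium) were treated with compounds for 24 hours at 37 C; intracellular ATP was then read by CellTiter-Glo luminescence after 30 min at room temperature. AC50 values were derived from Hill-equation fits.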

[11] = Cell Viability - LYMP2-024 (AID 988);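 further: plate controls were DMSO only for no effect and 92 µM tetraoctylammonium bromide for full effect; nearly all actives have a fitted effect of over 60% in size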
Procedure, shortened: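 Human lymphoblastoid LYMP2-024 cells (2500/well) rested 5 hr, then treated with compound for 24 hr at 37 C in complete medium. Viability was measured as intracellular ATP by CellTiter-Glo luminescence. AC50 values came from Hill-equation fits.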

[12] = Cell Viability - LYMP2-026 (AID 989); further: on the % scale 0 is the no-effect control and ±100 the full control effect; nearly all actives have a fitted effect of over 50% in size
Procedure, shortened: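 Human lymphoblastoid LYMP2-026 cells, 2500/well, exposed to compound 24 h at 37 C in complete medium. Viability as intracellular ATP by CellTiter-Glo luminescence; AC50 from Hill fits of qHTS concentration-response.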

[13] = Cell Viability - LYMP1-002 - Assay at 24 hr (AID 993); further: on the % scale 0 is the no-effect control and ±100 the full control effect
Procedure, shortened: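 Human lymphoblastoid LYMP1-002 cells (2500/well) treated 24 h at 37 °C; viability as intracellular ATP by CellTiter-Glo luminescence. Tetraoctylammonium bromide as positive control; AC50 from Hill-equation fits of qHTS concentration-response.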

[14] = Cell Viability - LYMP1-002 - Assay at 40 hr (AID 994);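 further: 0% = DMSO only and full inhibition = 92 µM tetraoctylammonium bromide; nearly all actives have a fitted effect of over 60% in size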
Procedure, shortened: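 LYMP1-002 human lymphoblastoid cells (2500/well, complete medium) were treated with compounds for 40 hr at 37 C. Intracellular ATP was measured by CellTiter-Glo luminescence, and AC50 values came from Hill-equation fits of concentration-response data; tetraoctylammonium bromide was the positive control.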

[15] = target: DNA repair nuclease/redox regulator APEX1 (Homo sapiens) (UniProt P27695); assay: qHTS Validation Assay for Inhibitors of the Human Apurinic/apyrimidinic Endonuclease 1 (APE1) (AID 1705; further: potency means the concentration at half of the fitted maximal effect;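 on activity change, negative = inhibition: TAMRA fluorescence gain over two minutes as APE1 cuts a quenched THF abasic duplex; on the % scale 0 is the no-effect control and ±100 the full control effect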)
Procedure, shortened: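 Endonuclease activity of human APE1 is followed as dequenching when the enzyme incises a tetrahydrofuran abasic site in a short duplex labelled 5'-TAMRA/3'-BHQ-2 (50 nM final), after 15 min enzyme–compound preincubation at room temperature.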

[16] = Counterscreen for APE1 Inhibitors: Fluorescent Dye Displacement Validation Assay (AID 1707);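 further: plate controls were ThO with dsDNA and no compound for no effect and ThO without dsDNA for full effect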
Procedure, shortened: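 Assay buffer: Tris-HCl pH7.5 with 50mM NaCl, 2 mM MgCl2, 0.01% Tween-20. Dye 250 nM, duplex 50 nM final. Readout: decrease in ThO endpoint fluorescence, 480 nm excitation, 540 nm emission.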

[17] = target: Alpha-galactosidase A (Homo sapiens) (UniProt P06280); assay: Counterscreen for Glucocerebrosidase Inhibitors: qHTS Assay for Human alpha-Galactosidase at pH 4.5 (AID 992); further: 0% is about no effect
Procedure, shortened: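 Concentration-response curves (0.7 nM to 77 uM final) were modeled with the Hill equation to give AC50. Reactions: 2 nM enzyme, 80 uM fluorogenic alpha-galactoside, pH 4.5 citric acid buffer, 20 min, room temperature.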

[18] = target: alpha-glucosidase (Oryza sativa, rice) (UniProt Q653V4); assay: Counterscreen for Glucocerebrosidase Inhibitors: qHTS Assay for Rice alpha-Glucosidase at pH 5.0 (AID 997);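 further: 0% = full activity with enzyme and -100% = basal without enzyme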
Procedure, shortened: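 Rice alpha-glucosidase (4 nM final) with 400 uM 4-methylumbelliferyl-alpha-D-glucopyranoside in citrate buffer pH 5.0, 20 min at room temperature, stopped at pH 10; fluorescence 365/440 nm, compounds 0.7 nM–77 uM, AC50 from Hill fits.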

[19] = qHTS Assay for Lipid Storage Modulators (AID 1519; calls by dose curve; on activity change, negative = inhibition: on the % scale 0 is the no-effect control and ±100 the full control effect); conditions: Drosophila S3 cells, BODIPY lipid droplet/cell ratio, laser cytometry, cells loaded with oleic acid
Procedure, shortened: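 Cells seeded at 5,000 per well were treated with compounds over a concentration series and loaded with oleic acid (400 uM, as added). Lipid droplet fluorescence (488 nm excitation, 500-530 nm channel) was read by laser-scanning cytometry and normalized to 20 uM Triacsin C.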

[20] = measured here: cell count channel max response
[21] = measured here: lipid channel max response

Sequence of DNA repair nuclease/redox regulator APEX1 (Homo sapiens) (P27695 whole entry, looked up): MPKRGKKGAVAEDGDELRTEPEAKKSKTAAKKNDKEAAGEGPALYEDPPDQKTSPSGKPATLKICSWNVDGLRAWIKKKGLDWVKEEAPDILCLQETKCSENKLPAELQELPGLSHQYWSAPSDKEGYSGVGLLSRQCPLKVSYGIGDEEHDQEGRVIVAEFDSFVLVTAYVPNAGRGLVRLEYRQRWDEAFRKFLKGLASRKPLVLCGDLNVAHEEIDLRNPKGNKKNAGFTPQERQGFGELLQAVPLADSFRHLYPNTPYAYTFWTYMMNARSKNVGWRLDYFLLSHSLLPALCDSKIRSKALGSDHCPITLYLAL
Sequence of Alpha-galactosidase A (Homo sapiens) (P06280 whole entry, looked up): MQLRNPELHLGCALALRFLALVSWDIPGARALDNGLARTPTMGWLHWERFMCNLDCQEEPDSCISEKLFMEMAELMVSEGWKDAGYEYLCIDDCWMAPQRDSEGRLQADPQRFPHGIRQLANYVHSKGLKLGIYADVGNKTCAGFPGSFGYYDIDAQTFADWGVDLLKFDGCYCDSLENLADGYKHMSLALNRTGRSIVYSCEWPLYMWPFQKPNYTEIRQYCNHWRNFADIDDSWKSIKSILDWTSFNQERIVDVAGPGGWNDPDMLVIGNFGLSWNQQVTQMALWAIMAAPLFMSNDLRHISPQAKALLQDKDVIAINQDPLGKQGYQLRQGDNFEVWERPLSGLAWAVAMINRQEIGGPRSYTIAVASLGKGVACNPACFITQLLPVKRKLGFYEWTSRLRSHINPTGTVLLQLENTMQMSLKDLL

CCCCC(CC)COC(=O)C(C#N)=C(c1ccccc1)c1ccccc1 (stereo not given)
inactive: Potency [1] | Potency [2] | Potency [3] | Potency [4] | Potency [5] | Potency [6] | Potency [7] | Potency [8] | Potency [9] | Potency [10] | Potency [11] | Potency [12] | Potency [13] | Potency [14]

O=C(c1ccccc1)c1ccc2n1CCC2C(=O)O (stereo not given)
inactive: Potency [15] | Potency [16]

COc1ccccc1N1CCN(CCN(C(=O)C2CCCCC2)c2ccccn2)CC1
inactive: outcome [17] | outcome [18] | Potency [15] | Potency [16]

CC(=O)O[C@H]1C(=O)[C@@]2(C)C([C@H](OC(=O)c3ccccc3)[C@]3(O)C[C@H](OC(=O)[C@H](O)[C@@H](NC(=O)c4ccccc4)c4ccccc4)C(C)=C1C3(C)C)[C@]1(OC(C)=O)CO[C@@H]1C[C@@H]2O (stereo not given in full)
-15.5%: max response [19, 21]
inactive: activity change, negative = inhibition ([19]; at 57.5 µM (top of the series)) -1.06% | Potency [15] | Potency [16]
-13.9%: max response [19, 20]

NS(=O)(=O)c1cc(C(=O)O)c(NCc2ccco2)cc1Cl
inactive: Potency [1] | Potency [2] | Potency [3] | Potency [4] | Potency [5] | Potency [6] | Potency [7] | Potency [8] | Potency [9] | Potency [10] | Potency [11] | Potency [12] | Potency [13] | Potency [14]

COc1ccc2cc([C@H](C)C(=O)O)ccc2c1
1.06% and -6.98% and 54.6%: max response [19, 20]
5.84% and -5.9% and 56%: max response [19, 21]
inactive: outcome [17] | outcome [18] | activity change, negative = inhibition ([19]; at 25.7 µM (top of the series)) 4.21% and 0.227% | activity change, negative = inhibition ([19]; at 57.5 µM (top of the series)) 1.21% | Potency [15] | Potency [16]

O=C(O)c1cc(=O)c2c(OCC(O)COc3cccc4oc(C(=O)O)cc(=O)c34)cccc2o1
9.46% and 18.8%: max response [19, 20]
inactive: activity change, negative = inhibition ([19]; at 25.7 µM (top of the series)) -2.11% | activity change, negative = inhibition ([19]; at 57.5 µM (top of the series)) 11.5%
8.64% and 34.9%: max response [19, 21]

O=c1c(O)c(-c2ccc(O)cc2O)oc2cc(O)cc(O)c12
inactive: outcome [17] | outcome [18] | activity change, negative = inhibition ([19]; at 57.5 µM (top of the series)) 13.5% | Potency [16]
active: Potency [15] 5.01 µM
19%: max response [19, 21]
2.76%: max response [19, 20]

CS(=O)(=O)OCCCCOS(C)(=O)=O
inactive: Potency [1] | Potency [2] | Potency [3] | Potency [4] | Potency [5] | Potency [6] | Potency [7] | Potency [8] | Potency [9] | Potency [10] | Potency [11] | Potency [12] | Potency [13] | Potency [14]

COC(=O)[C@H](Cc1ccccc1)NC(=O)[C@@H](N)CC(=O)O (H-Asp-Phe-OMe)
inactive: Potency [1] | Potency [2] | Potency [3] | Potency [4] | Potency [5] | Potency [6] | Potency [7] | Potency [8] | Potency [9] | Potency [10] | Potency [11] | Potency [12] | Potency [13] | Potency [14]

NNc1nncc2ccccc12
inactive: outcome [17] | outcome [18] | Potency [15] | Potency [16]

O=c1oc2cc(O)ccc2s1
14.5%: max response [19, 20]
inactive: activity change, negative = inhibition ([19]; at 57.5 µM (top of the series)) 5.97%
23.2%: max response [19, 21]

c1ccc2[nH]c(-c3cscn3)nc2c1
-10.4%: max response [19, 21]
inactive: Potency [1] | Potency [2] | Potency [3] | Potency [4] | Potency [5] | Potency [6] | Potency [7] | Potency [8] | Potency [9] | Potency [10] | Potency [11] | Potency [12] | Potency [13] | Potency [14] | activity change, negative = inhibition ([19]; at 25.7 µM (top of the series)) 0.183%
-11.6%: max response [19, 20]

— PubChem BioAssay (NCATS)
